# Active and inactive are the calls of the source.
# Key:
# [1] = test system: Plasmodium falciparum Sir2 (PF13_0152, Sir2A); test: Plasmodium falciparum Sir2A binding compounds – biochemical, small-molecule microarray, 635 nm fluorescence, primary screen (AID 1098); conditions: fluorescence 635 nm, higher = more signal;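 note: score merges spot fluorescence intensity with its signal-to-noise ratio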
# [2] = probe aDKK1 binding to arrayed compounds – biochemical, biotinylated probe, 635/667 nm fluorescence, primary screen (AID 1099); conditions: small-molecule microarray, higher = more signal;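 note: score merges 667nm spot fluorescence with signal to noise across triplicate slides; reference of the scale not given here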
# [3] = probe aCHRDL2 binding to arrayed compounds – biochemical, biotinylated probe, 635/667 nm fluorescence, primary screen (AID 1100); conditions: small-molecule microarray, higher = more signal
# [4] = change in splice reporter luminescence, either direction, cell-based, HEK293, spliceosome inhibition project, primary screen (AID 1101); conditions: HEK293 splicing luciferase reporter, 24 h, higher = more signal, called active from +8 up or from −8 down;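 note: HEK293 cells carrying a splicing-competent luciferase reporter gene; test concentration not given here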
# [5] = biological target: Fibroblast growth factor 10 (Homo sapiens) (UniProt O15520); test: compounds binding fibroblast growth factor 10 – biochemical, small-molecule microarray, 635 nm fluorescence, primary screen (AID 1102); conditions: FGF10 binding, fluorescence 635 nm, higher = more signal
# Chain of Fibroblast growth factor 10 (Homo sapiens) (O15520 whole entry, looked up): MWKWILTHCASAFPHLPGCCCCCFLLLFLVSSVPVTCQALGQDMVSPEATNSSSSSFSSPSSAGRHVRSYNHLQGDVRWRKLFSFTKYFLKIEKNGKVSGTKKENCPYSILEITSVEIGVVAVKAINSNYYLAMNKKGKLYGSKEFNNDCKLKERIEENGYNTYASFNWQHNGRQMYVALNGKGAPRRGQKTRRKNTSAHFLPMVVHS
# [6] = test system: glycogen synthase kinase-3 (GSK3A per assay name; protocol says GSK3B); test: compounds binding glycogen synthase kinase-3 – biochemical, small-molecule microarray, 635 nm fluorescence, GSK3A, primary screen (AID 1103); conditions: fluorescence 635 nm, higher = more signal; note: the record names both GSK3A and GSK3B
# [7] = biological target: Epidermal growth factor receptor (Homo sapiens) (UniProt P00533); test: compounds binding epidermal growth factor receptor – biochemical, small-molecule microarray, 635 nm fluorescence, primary screen (AID 1104); conditions: EGFR binding, higher = more signal;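 note: score merges 667 nm emission intensity with spot signal to noise over triplicate slides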
# Chain of Epidermal growth factor receptor (Homo sapiens) (P00533 whole entry, looked up): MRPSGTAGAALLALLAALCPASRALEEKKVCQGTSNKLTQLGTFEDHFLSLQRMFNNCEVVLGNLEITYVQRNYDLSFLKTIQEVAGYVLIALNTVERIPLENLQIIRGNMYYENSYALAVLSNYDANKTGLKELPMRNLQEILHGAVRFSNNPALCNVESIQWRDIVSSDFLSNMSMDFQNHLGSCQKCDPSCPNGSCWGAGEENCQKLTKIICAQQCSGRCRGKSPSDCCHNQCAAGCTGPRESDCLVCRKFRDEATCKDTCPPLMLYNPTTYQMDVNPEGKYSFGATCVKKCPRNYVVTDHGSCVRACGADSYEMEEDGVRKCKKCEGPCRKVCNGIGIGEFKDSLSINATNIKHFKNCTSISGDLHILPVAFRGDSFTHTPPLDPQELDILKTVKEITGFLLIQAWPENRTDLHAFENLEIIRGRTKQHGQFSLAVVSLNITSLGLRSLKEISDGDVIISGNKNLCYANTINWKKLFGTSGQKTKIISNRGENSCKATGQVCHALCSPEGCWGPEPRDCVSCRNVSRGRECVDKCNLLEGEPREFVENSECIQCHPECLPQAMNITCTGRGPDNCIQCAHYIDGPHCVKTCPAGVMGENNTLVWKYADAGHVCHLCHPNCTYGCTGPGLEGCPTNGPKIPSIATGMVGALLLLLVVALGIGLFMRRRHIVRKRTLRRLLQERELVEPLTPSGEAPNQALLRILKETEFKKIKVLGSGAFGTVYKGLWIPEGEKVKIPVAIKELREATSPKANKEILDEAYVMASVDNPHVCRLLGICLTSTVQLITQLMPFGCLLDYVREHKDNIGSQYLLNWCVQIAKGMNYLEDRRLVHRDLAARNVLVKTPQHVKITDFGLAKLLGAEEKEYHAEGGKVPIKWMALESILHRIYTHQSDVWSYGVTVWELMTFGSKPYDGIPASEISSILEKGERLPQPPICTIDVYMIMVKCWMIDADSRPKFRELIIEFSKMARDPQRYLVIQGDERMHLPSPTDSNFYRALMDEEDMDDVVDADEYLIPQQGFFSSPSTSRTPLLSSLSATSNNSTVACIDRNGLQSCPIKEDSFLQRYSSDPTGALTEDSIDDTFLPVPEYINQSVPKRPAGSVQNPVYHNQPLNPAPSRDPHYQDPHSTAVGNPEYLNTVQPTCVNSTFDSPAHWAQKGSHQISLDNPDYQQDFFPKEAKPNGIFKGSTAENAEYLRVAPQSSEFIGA
# [8] = biological target: Follistatin-related protein 3 (Homo sapiens) (UniProt O95633); test: compounds binding follistatin-related protein 3 – biochemical, small-molecule microarray, 635 nm fluorescence, primary screen (AID 1105); conditions: FSTL3 binding, higher = more signal;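 note: score merges emission near 667 nm and signal to noise per printed spot across three slides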
# Chain of Follistatin-related protein 3 (Homo sapiens) (O95633 whole entry, looked up): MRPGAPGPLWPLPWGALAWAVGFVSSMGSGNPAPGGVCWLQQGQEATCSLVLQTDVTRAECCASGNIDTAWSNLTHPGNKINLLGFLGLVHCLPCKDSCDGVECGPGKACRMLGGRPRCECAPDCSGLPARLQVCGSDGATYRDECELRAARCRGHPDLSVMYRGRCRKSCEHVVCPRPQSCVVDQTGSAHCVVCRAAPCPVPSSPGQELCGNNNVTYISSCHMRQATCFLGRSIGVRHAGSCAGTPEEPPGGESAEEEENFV
# [9] = biological target: Dickkopf-related protein 1 (Homo sapiens) (UniProt O94907); test: small molecules binding DKK1 protein – biochemical, small-molecule microarray, 635 nm fluorescence scan, primary screen (AID 1106); conditions: higher = more signal;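 note: score merges emission near 667 nm with signal to noise over three replicate slides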
# Chain of Dickkopf-related protein 1 (Homo sapiens) (O94907 whole entry, looked up): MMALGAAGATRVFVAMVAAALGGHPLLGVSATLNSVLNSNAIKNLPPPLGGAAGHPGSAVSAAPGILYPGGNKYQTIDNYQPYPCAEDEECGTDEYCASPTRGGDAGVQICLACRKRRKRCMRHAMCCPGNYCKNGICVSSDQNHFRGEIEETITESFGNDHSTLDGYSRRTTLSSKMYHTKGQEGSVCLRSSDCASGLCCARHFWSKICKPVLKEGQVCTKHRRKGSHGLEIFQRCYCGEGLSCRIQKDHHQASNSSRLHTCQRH
# [10] = test system: Inhibin beta A chain (activin A); test: small molecules binding activin A – biochemical, small-molecule microarray, 635 nm fluorescence scan, primary screen (AID 1107); conditions: INHBA, higher = more signal;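 note: mouse activin A protein probed at 4.33 µg/mL on printed slides; score merges bound-protein fluorescence near 667 nm with spot signal-to-noise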
SMILES,composite z-score [1],composite z-score [2],composite z-score [3],z-score [4],composite z-score [5],composite z-score [6],composite z-score [7],composite z-score [8],composite z-score [9],composite z-score [10]
C=C(COC)C(=O)CC[C@@H](OC(C)=O)c1ccccc1OCCO,1.29,-0.232,0.313,1.34 (inactive),1.53,-0.0163,-0.0143,0.209,-0.306,1.38
C=CC1c2cc(O)c(OC)cc2CCN1C (stereo not given),0.21,0.416,0.759,0.978 (inactive),-0.169,-1.24,-0.534,-0.332,-0.26,0.725
O=C1C[C@@](C(=O)NC2CC2)(c2ccc([N+](=O)[O-])cc2)[C@@H](c2ccc(CO)cc2)N1C1CCCCC1,1.68,0.0035,0.49,-0.975 (inactive),1.5,0.808,0.359,1.32,0.517,0.357
C=C(CCCC)/C(=C/C[C@H](OC(C)=O)c1cccc(OCCO)c1)c1cnc2ccccc2c1,0.989,-0.149,-0.0497,-0.142 (inactive),-0.252,-0.31,0.228,0.234,0.0193,1.83
CC(C)NC(=O)[C@@]1(c2ccc([N+](=O)[O-])cc2)CC(=O)N(CC23CC4CC(CC(C4)C2)C3)[C@@H]1c1ccc(CO)cc1,1.4,0.998,0.931,-0.279 (inactive),0.911,1.34,0.396,1.45,1.3,0.64
COCCOC(=O)N1C(=O)[C@@]2(c3cc(C#CC4(O)CCCCCC4)ccc31)[C@H](c1ccc(O)cc1)N1[C@H](c3ccccc3)[C@H](c3ccccc3)OC(=O)[C@H]1[C@@H]2C(=O)N1CCCCCCC1,1.08,1.2,0.771,-0.803 (inactive),1.28,1.29,0.314,1.05,0.112,1.72
CC(=O)c1ccc(C(O)C2C=CC3C(=O)N(c4ccccc4)C(=O)C3N2Nc2ccc(C(C)C)cc2)cc1 (stereo not given),0.696,1.46,0.865,-0.385 (inactive),1.01,0.806,0.314,1.25,-0.0216,1.05
O=C(O)[C@H](Cc1ccccc1)n1cc(C2(O)CCCCC2)nn1,-0.0685,-0.201,-0.518,-0.358 (inactive),0.193,0.938,0.213,0.343,0.196,-0.0247
C=C(COC)/C(=C/C[C@H](OC(C)=O)c1ccccc1OCCO)c1cc(C(=O)OC)ccc1OC,0.989,-0.103,-0.0952,-0.907 (inactive),1.05,0.196,-0.607,0.186,0.189,0.289
CC1CC/C=C\[C@H]2OC34C=CCN(c5ccc6ccccc6c5)C(=O)[C@H]3N(C(C)CO)C(=O)[C@@H]4C2C(=O)O1 (stereo not given in full),1.38,-0.087,0.404,0.0493 (inactive),-0.83,-1.36,-0.975,-1.04,-0.591,0.265
C=CCC(OC(C)=O)[C@@H]1[C@@H](N(Cc2ccc(-c3cccc(C(F)(F)F)c3)o2)C(=O)Cc2ccc(F)cc2)c2cc(OCCCO)ccc2N1C(=O)Cc1ccc2ccccc2c1 (stereo not given in full),-0.595,-0.341,0.228,0.705 (inactive),-0.195,-1.79,-0.676,-0.511,-0.286,1.12
CCOC(=O)C[C@H]1[C@H](OC(=O)Cc2ccc3c(c2)OCO3)[C@@H](NC(=O)c2ccc3ccccc3n2)c2cc(OCCCO)ccc2N1C(=O)Cc1ccc(OC)cc1,0.435,0.0621,0.195,-1.8 (inactive),0.438,0.25,-0.374,0.882,0.163,0.257
CCCNC(=O)[C@@]1(Sc2ccc(C)cc2)CC(=O)N(Cc2ccccc2Cl)[C@@H]1c1ccc(CO)cc1I,0.958,0.147,0.864,-0.766 (inactive),-0.87,-0.51,-1.49,-1.14,-1.54,0.472
CCCCC(=C=CC[C@H](O)c1ccc(CO)o1)CCO,1.17,-0.0027,-0.485,0.263 (inactive),0.738,0.514,-0.0244,0.484,-0.0878,0.839
